# Compound activity: PubChem BioAssay, several laboratories
# TRAIL sens C8 – caspase-8 TRAIL sensitization. 360,000 compounds, 1% hits. NB7+C8 cells + TRAIL, ATPlite viability luminescence. inhibition (viability loss, TRAIL sensitization), % at 10 µM;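 active = compounds causing at least 50% loss of cell viability in the single-dose screen, relative to plate controls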
# Platelet DG rel – modulates dense granule release in human platelets; AID 1663; inhibition, %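 (compounds screened at 7.5 µM in platelet-rich plasma)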; 300,000 compounds, 0.22% hits; human platelet-rich plasma, SFLLRN dense granule ATP release, luminescence;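 active = mean replicate score, as percent of positive control, at or above 50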
# STAT1 inh – reduces IFN-gamma driven STAT1 reporter signal | inhibition, % at 5.5 µM | 200,000 compounds, 0.35% hits | NIH 3T3 STAT1-luciferase reporter, luminescence | AID 920;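 active = inhibition above a set limit, the mean inhibition across all tested compounds plus 3 SD, cut at about 34% in these data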;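 also: 0% = IFN-gamma with DMSO and 100% = IFN-gamma with 300 µM nifuroxazide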
# STAT3 inh – inhibitors of IL-6 induced STAT3 signaling; inhibition, % at 5.5 µM; AID 862; 190,000 compounds, 0.89% hits; U3A cells, IL-6 STAT3-luciferase reporter, luminescence; host cell line lacks STAT1;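 active = inhibition above the mean inhibition across all screened compounds plus 3 SD, cut at about 44% in these data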;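 also: 0% = DMSO only wells and 100% = 100 µM nifuroxazide control wells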
# PPC-1+TRAIL kill – kills PPC-1 cancer cells in the presence of TRAIL; PPC-1 cells + TRAIL, ATPLite viability luminescence; cell killing (% activity), % at 4 µM or 5 µM; 220,000 compounds, 0.41% hits; AID 1443;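 active = cell killing above 50% in the first pass at 4 µM, then a duplicate retest at 5 µM averaging 50% or more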;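 also: plate controls were cells with TRAIL plus DMSO for no effect and medium-only wells lacking cells for full effect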
# Starred values were filed as active, the others as inactive; nt = no result shown. Rows were chosen to be rich in hits. Some 1.6% of all compounds tested hit in one or more screens of this group.
SMILES,TRAIL sens C8,Platelet DG rel,STAT1 inh,STAT3 inh,PPC-1+TRAIL kill
N/C(=N\OC(=O)c1ccc(Cl)cc1)c1ccc(Cl)cc1,87.8*,7.5,-13.3,6.5,-2.0
OCC1OC(n2ccc3c(NO)ncnc32)C(O)C1O (centres undefined),92.1*,nt,nt,nt,nt
CCOC(=O)c1c(C)nc2c(c1-c1cc(OC)c(OC)c(OC)c1)C(=O)c1ccccc1-2,66.3*,8.2,3.0,-17.1,8.2
Cc1ccc(/C=N/NC(=O)c2cc(C)oc2C)cc1,50.2*,6.9,nt,nt,43.5
CCc1c(C)nc2cc(-c3ccc(Cl)cc3)[nH]n2c1=O,-0.2,8.7,nt,nt,nt
COc1cccc(OCc2ccc(Cl)cc2)c1C#N,59.3*,0.8,nt,nt,31.0
CN(CC(=O)Nc1ccncc1)S(=O)(=O)c1ccc(Br)cc1,3.9,8.4,4.7,15.7,21.0
COc1ccc(NC(=O)C2CCCN(c3nn4c(=O)cc(C)nc4s3)C2)cc1 (centres undefined),-2.0,103.7*,nt,nt,nt
O=C(Nc1ccc(Oc2ccccc2)cc1)c1ccc2nc([C@@H]3O[C@H](CO)[C@H](O)[C@H](O)[C@H]3O)[nH]c2c1,6.8,nt,nt,nt,nt
CCC(=O)Nc1ccc(NC(=O)c2ccccn2)cn1,20.6,18.0,-30.1,16.2,18.8
COc1ccc(NC(=O)c2nc(S(=O)(=O)Cc3cccc(C)c3)ncc2Cl)c(OC)c1,51.6*,15.0,nt,nt,nt
Cc1cc(NCCCn2ccnc2)n2ncc(-c3ccc(Cl)cc3)c2n1,53.8*,4.9,-61.9,-61.0,6.9
Cc1ccc([N+](=O)[O-])cc1Nc1nc(N2CCCC2)nc(N2CCCC2)n1,-2.9,-5.4,nt,nt,nt
CC(/C=C/c1ccc(N(C)C)cc1)=N\N=C(/N)SC1CC(=O)N(c2ccc(C(=O)O)cc2)C1=O (centres undefined),46.4,5.3,-12.3,0.3,53.5*
Cc1ccc(NC(=O)CSc2nnc3c(n2)[nH]c2ccccc23)cc1,-4.3,-24.6,nt,nt,nt
CCOC(=O)c1cc2c(C)n(-c3ccc(C)cc3)c(C)c2ccc1=O,58.7*,2.6,3.2,42.5,-4.2
CCOC(=O)COc1ccc(-c2nnc(-c3ccccc3)o2)cc1,49.0*,9.9,11.2,14.8,31.7
O=C(c1ccccc1)c1ccc2ccccc2c1,3.8,nt,nt,nt,nt
COc1ccc(N(C(=O)c2ccco2)C(C(=O)NC2CCCCC2)c2cccs2)cc1OC (centres undefined),8.4,-7.0,6.4,2.5,-15.4
Cc1ccc(-c2nc3cc(C)c(Br)c(C)n3c2CC(C)(C)C)cc1,8.8,nt,nt,nt,nt
CCCCn1c(=O)[nH]c(=O)c2c1nc(Cn1ncc(Cl)c(Cl)c1=O)n2CCC,95.3*,15.6,nt,nt,nt
CCOC(=O)C1CCCN(C(=O)c2cc(C#N)cs2)CC1 (centres undefined),-9.3,nt,nt,nt,nt
COC(=O)[C@]12CCCCC=C1N(Cc1ccc3c(c1)OCO3)C(=O)[C@H](CC(=O)NCc1cccc3ccccc13)C2,-0.2,nt,nt,nt,nt
Cc1cccc(NC(=O)c2cc3ccccc3c(=O)o2)n1,59.7*,12.3,nt,nt,nt
Cc1ccc(S(=O)(=O)NC(=O)C2(C)CCN2C(=O)COc2ccc(Cl)cc2)nc1 (centres undefined),-2.5,nt,nt,nt,nt
SMILES,TRAIL sens C8,Platelet DG rel,STAT1 inh,STAT3 inh,PPC-1+TRAIL kill
Cc1cc(O)c2c(c1O)C(=O)[C@]13C(=C2O)C(=O)[C@@H]2[C@@H](O)[C@H]1[C@@H]1[C@H](O)[C@H]3C(=O)C3=C(O)c4c(O)cc(C)c(O)c4C(=O)[C@]312,48.1*,nt,nt,nt,nt
Nc1c(C(=O)NCCN2CCOCC2)c2nc3ccccc3nc2n1CCc1ccccc1,6.7,-1.6,-2.2,23.4,1.8
O=C(COc1ccc2c(c1)CCC2)Nc1ccccn1,84.2*,37.8,nt,nt,nt
Clc1cc(Br)ccc1NCc1cccnc1,-27.0,-5.0,nt,nt,nt
O=C(Nc1ccc(OCC(=O)N2CCOCC2)cc1)Nc1cccc(Cl)c1,-0.6,-2.5,0.4,-3.5,15.8
C#CCn1c(=NC(=O)c2ccco2)sc2cccc(Cl)c21,-6.8,0.0,nt,nt,-0.2
O=C(NCC1CCCO1)c1ccc2c3n(nc2c1)-c1ccccc1CO3 (centres undefined),51.0*,12.1,nt,nt,42.1
Cc1cccnc1C(NC(=O)C1CCN(Cc2ccc3ccccc3n2)CC1)c1ccc(Cl)cc1 (centres undefined),13.2,nt,nt,nt,nt
O=C(Nc1ccc(Cl)cc1)/C(=C/c1cccc(O)c1)c1nc2ccccc2s1,88.0*,10.8,19.6,-0.8,36.9
CC1=CC2C(C(O)CC3(C)C2CC(C)C32OCOC23COCO3)C2(C)C/C(=C\O)C(=O)C=C12 (centres undefined),93.7*,nt,nt,nt,nt
N/C(=N\OC(=O)c1ccccc1Cl)c1ccc(Cl)cc1,83.1*,3.8,-57.0,-18.1,33.1
COc1ccc(/C(N)=N/OC(=O)CC2CCCCC2)cc1OC,72.8*,-7.3,nt,nt,nt
Cc1ccc(Nc2nc(-c3c(C)nc4ncccn34)cs2)cc1,-7.6,-6.8,8.5,19.1,7.4
Cc1ccc(Cl)cc1N1CCN(C(=O)Cn2ncn3cccc3c2=O)CC1,1.6,3.7,nt,nt,nt
